PolyA inhibitor = blocks polyadenylation in yeast reporter cells | S. cerevisiae SKY197-pL101 polyadenylation reporter, beta-gal luminescence; efflux-impaired pdr1/pdr3 knockout yeast; score 100 = 6 SD above DMSO | activity score, % at 12 µM | actives 0.02% (n = 300,000) | AID 1875;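 active = lowest replicate activity score at least 50, where 100 means six control SD above control mean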;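 note: yeast exposed to compound for 9 h at 30 °C; higher score means more reporter readthrough which indicates perturbed polyadenylation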
MOR-DOR ag = agonists of human mu-delta opioid receptor heterodimerization; cells, OPRM1-OPRD1 heterodimerization, luminescence; activation, % at 9.3 µM; actives 0.3% (n = 340,000); in the data active = activation above about 18%;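 note: 0% = vehicle-treated cells and 100% = reference agonist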
NALP1 yeast inh = NALP1 inhibition; S. cerevisiae NALP1/ASC/caspase-1 growth, X-gal OD620, 72 h; inhibition, % at 10 µM; actives 0.61% (n = 280,000); AID 2071; in the data active = inhibition mostly above about 24%, no sharp cut-off; inactive = mostly below about 32%
HTR5A inv ag = HTR5A inverse agonism, opioid heterodimer counter-screen. HTR5A cell line, luminescence. AID 504634. actives 0.083% (n = 340,000). inhibition, % at 9.3 µM. P47898; in the data active = inhibition mostly above about 23%, no sharp cut-off; inactive = mostly below about 18%;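 note: 0% = cells with DMSO and 100% = no-cell wells with DMSO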
Target sequence (P47898 whole entry, looked up): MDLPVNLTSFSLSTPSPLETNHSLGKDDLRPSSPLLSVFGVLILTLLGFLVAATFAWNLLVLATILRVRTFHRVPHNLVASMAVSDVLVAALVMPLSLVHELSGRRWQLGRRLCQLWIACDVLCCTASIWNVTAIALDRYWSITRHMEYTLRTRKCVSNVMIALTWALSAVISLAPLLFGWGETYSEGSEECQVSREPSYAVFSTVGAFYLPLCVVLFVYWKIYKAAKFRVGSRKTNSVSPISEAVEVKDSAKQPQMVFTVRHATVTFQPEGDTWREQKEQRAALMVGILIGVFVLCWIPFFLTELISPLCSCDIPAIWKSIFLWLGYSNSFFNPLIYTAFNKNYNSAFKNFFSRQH
OPRM1-OPRD1 inv = inverse agonists of human mu-delta opioid receptor heterodimerization | P35372+P41143 | cell-based MOR-DOR heterodimer luminescence, inverse agonism | inhibition, % at 9.3 µM | actives 0.21% (n = 340,000); in the data active = inhibition above about 22%, passing the limit was not always enough;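 note: 0% = cells with DMSO and 100% = wells without cells with DMSO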
HTR5A ag = counter-screen for OPRM1-OPRD1 agonists: human HTR5A agonism | P47898 | HTR5A agonist assay, luminescence, cell-based | activation, % at 9.3 µM | actives 0.61% (n = 340,000); in the data active = activation mostly above about 9.5%, no sharp cut-off; inactive = mostly below about 7.6%;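 note: 0% = cells with vehicle only and 100% = reference agonist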
* hit, by the source's call; u = inconclusive; x = not tested or not shown. Shown are actives, neighbours in structure and some others; about 1.6% of the full set was active somewhere.

SMILES	PolyA inhibitor	MOR-DOR ag	NALP1 yeast inh	HTR5A inv ag	OPRM1-OPRD1 inv	HTR5A ag
O=C(NCc1ccc2c(c1)OCO2)C1CCC(=O)N1C1CCCC1 (stereo unspecified)	2	0	-5	1	1	0
COCCNC(=O)CSc1ncnc2sccc12	u	-1	38*	5	8	4
CC(C)CCNC(=O)C(NS(=O)(=O)c1ccc2c(c1)c(=O)n(C)c(=O)n2C)c1ccccc1 (stereo unspecified)	-6	-2	44*	15	8	-5
CCc1ccc(NC(=O)c2ccc3nc(N)sc3c2)cc1	6	1	40*	13	-4	6
O=C(/C=C/c1ccccc1)NCCC1=CCCCC1	20	-1	51*	2	5	0
N/C(=N\OC(=O)c1ccc2ccccc2c1)c1ccccc1Cl	0	22*	26	-75	-89	29*
Cc1cc2ncn(/N=C/c3ccc([N+](=O)[O-])s3)c2cc1C	-10	13	59*	4	-79	8
COc1ccc(-c2ccc(N)[n+](CCCC(=O)O)n2)cc1	-1	-3	x	-13	16	-2
CC1CCCC(C)N1C(=O)Cn1nnc(-c2ccc([N+](=O)[O-])cc2)n1 (stereo unspecified)	5	-1	3	5	5	-2
Cc1cc(C)cc(N2C(=O)C3C4C=CC(C4)C3C2=O)c1 (stereo unspecified)	-3	0	38*	-8	2	2
N#Cc1ccc(OCC(=O)NCCc2ccccn2)cc1	-1	-1	36*	-8	7	3
Cc1ccc(CN2C(=O)C(Cc3ccccc3)Nc3ncnc(N4CCN(c5ccccc5)CC4)c32)cc1 (stereo unspecified)	1	-9	x	55*	51*	-22
CSc1ncc(C(=O)Nc2ccc(Br)cn2)c(C)n1	13	-1	5	3	6	-1
CCC(CC)NC(=O)c1nn(Cc2ccccc2)c(=O)c2ccccc12	-4	5	12	-26	-35	9.8*
CCCN(C(=O)CSCc1ccc(Cl)cc1)c1c(N)n(Cc2ccccc2)c(=O)[nH]c1=O	-9	2	x	-4	-9	2
CC(C)Cc1ccc(C(C)CC2=CCC(CN(C)C)C2=O)cc1 (stereo unspecified)	x	11	x	-22	-56	6
COC(=O)c1cc(=O)n(Cc2ccc(OC)c(OC)c2)c(=Nc2ccc(F)cc2)s1	7	-3	40*	-4	15	1
CCN(CC)CCNC(=O)c1cc2c(s1)-c1ccccc1SC2	5	4	12	-48	-21	13*
COc1cc(NS(=O)(=O)c2ccc(C)cc2)c2ncccc2c1	-25	-9	6	18	47*	-3
CCOC(=O)c1ccc(NC(=O)CSc2nc(N3CCOCC3)nc(N3CCOCC3)n2)cc1	7	-2	20	0	12	1
O=C(N/N=C/c1ccccc1C(=O)O)c1cccc(S(=O)(=O)N2CCCCC2)c1	x	1	x	5	-3	-1
CN1/C(=C\C=N\O)C(C)(C)c2ccccc21	4	2	4	-9	-13	3
Cc1ccc(C)c(NC(=O)C(Sc2nc3ccc(C)cc3[nH]2)c2ccccc2)c1 (stereo unspecified)	-25	5	26	8	-23	1
Cc1nc2sc(C(c3ccc(Cl)cc3)N3CC(C)OC(C)C3)c(O)n2n1 (stereo unspecified)	23	1	-3	-25	-8	11*
CCOc1ccc2c(c1)C(c1cccs1)=NNC(c1cccnc1)=N2	-7	0	30*	6	-3	-2
SMILES	PolyA inhibitor	MOR-DOR ag	NALP1 yeast inh	HTR5A inv ag	OPRM1-OPRD1 inv	HTR5A ag
Cc1cc(CC(=O)O)n(C)c1C(=O)c1ccc(Cl)cc1	x	-2	x	-40	13	9.7*
COc1ccc2[nH]c3c(c2c1)CCN1C(=O)C(CC(=O)NCC24CC5CC(CC(C5)C2)C4)C[C@H](C(=O)N2CCOCC2)[C@@]31CCC1CCCC1 (stereo partly specified)	x	0	x	-15	0	4.4*
O=C(CN1CCC(O)(c2ccc3c(c2)OCO3)CC1)N1CCOCC1	0	2	14	-4	-10	2
COC(=O)c1ccccc1NC(=O)Nc1cc(C(C)(C)C)on1	-2	-1	10	-4	6	1
CCOC(=O)n1n[n+]([O-])c2ccccc21	-1	-1	16	2	6	-1
O=C1C2CC=C(Cl)CC2C(=O)N1CCCCCCN1C(=O)C2CC=C(Cl)CC2C1=O (stereo unspecified)	-2	1	6	-29	-8	0
COc1cc(/C=C/C(=O)OCC(=O)Nc2cc(C)c(C)cc2[N+](=O)[O-])ccc1O	4	-2	x	-36	12	11*
Nc1c(Cl)ncnc1N/N=C/c1ccccn1	x	x	94*	x	x	x
COC(=O)C(C)Oc1ccc(Cc2ncc(C(F)(F)F)cc2Cl)cc1 (stereo unspecified)	5	2	13	-6	-10	2
COc1ccc(CC(=O)Nc2ccc(-c3cn4cccc(C)c4n3)cc2)cc1OC	-1	3	16	-31	-15	-2
O=C1CN(C(=O)COC(=O)CNS(=O)(=O)/C=C/c2ccccc2)c2ccccc2N1	11	-3	34*	14	13	-6
Cc1cccc(N2C(=O)CC(Sc3ncn[nH]3)C2=O)c1 (stereo unspecified)	2	-2	38*	-5	11	1
c1ccc2c(c1)Oc1ccccc1S2	x	-3	x	-52	17	13*
CC(C)(C)n1nnnc1C(c1ccc(Cl)cc1)N1CCCc2ccccc21 (stereo unspecified)	-14	-2	29	14	13	3
COc1cc(NC(=O)Cn2ncc3c2-c2ccccc2OC3)cc(OC)c1OC	2	-1	4	-19	3	6
O=C(CCc1ccccc1)NC(c1cccs1)c1cc(Cl)c2cccnc2c1O (stereo unspecified)	-5	3	19	-37	-17	13*
CCn1c(=O)n(CC)c2cc(N3CCCC3)c(NC(=O)c3cc(Br)ccc3OC)cc21	-7	x	8	x	x	x

Bioassay records from PubChem.
